Laboratory results taken from paper PMC8136818, “Evolving origin-of-transfer sequences on staphylococcal conjugative and mobilizable plasmids—who’s mimicking whom?”.

T1: SmpO408 (Staphylococcus aureus M0408)
T1 chain: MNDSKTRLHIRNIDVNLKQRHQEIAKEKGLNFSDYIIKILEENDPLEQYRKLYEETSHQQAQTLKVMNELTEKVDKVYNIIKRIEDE

T2: SmpOUNa (plasmid pC02)
T2 chain: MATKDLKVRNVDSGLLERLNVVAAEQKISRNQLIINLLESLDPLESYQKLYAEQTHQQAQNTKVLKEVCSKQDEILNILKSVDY

T3: SmpOSep (Staphylococcus epidermidis VCU120)
T3 chain: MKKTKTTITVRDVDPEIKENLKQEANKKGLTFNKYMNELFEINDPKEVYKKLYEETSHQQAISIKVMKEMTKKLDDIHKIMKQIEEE

B1: OT408 For/Rev_9 (dsDNA)
DNA 1: GGTACATTTTGGGTACAAAACGGTTTTATA
DNA 2: TATAAAACCGTTTTGTACCCAAAATGTACC
B2: ossA408-7 (dsDNA)
DNA 1: TTATAGCCGCCTAATA
DNA 2: TATTAGGCGGCTATAA
B3: OT408 For/Rev_13 (dsDNA)
DNA 1: AAAAACCTCTGTATCCCTTGAAATGTCTGG
DNA 2: CCAGACATTTCAAGGGATACAGAGGTTTTT
B4: OT408 For/Rev_10 (dsDNA)
DNA 1: GGGTACAAAACGGTTTTATAGGCGCCTAAT
DNA 2: ATTAGGCGCCTATAAAACCGTTTTGTACCC
B5: ossA408-14 (dsDNA)
DNA 1: TTATAGGCGCCTATTA
DNA 2: TAATAGGCGCCTATAA
B6: ossA408-4 (dsDNA)
DNA 1: TTAAAGGCGCCTAATA
DNA 2: TATTAGGCGCCTTTAA
B7: OT408 For/Rev_7 (dsDNA)
DNA 1: GTACAGACACAATATATAGGGGTACATTTT
DNA 2: AAAATGTACCCCTATATATTGTGTCTGTAC
B8: OTUNa For/Rev_18 (dsDNA)
DNA 1: GGGTACATATTTCCCTTATGCTCTTACAAA
DNA 2: TTTGTAAGAGCATAAGGGAAATATGTACCC
B9: ossA408-1 (dsDNA)
DNA 1: ATATAGGCGCCTAATA
DNA 2: TATTAGGCGCCTATAT
B10: ossBSep (dsDNA)
DNA 1: TAAATGTATGCATATT
DNA 2: AATATGCATACATTTA
B11: ossA408-16 (dsDNA)
DNA 1: TTATAGGCGCCTAATT
DNA 2: AATTAGGCGCCTATAA
B12: ossA408-13 (dsDNA)
DNA 1: TTATAGGCGCCTTATA
DNA 2: TATAAGGCGCCTATAA
B13: ossASep (dsDNA)
DNA 1: TTTGCATACATTTAAA
DNA 2: TTAAATGTATGCAAA
B14: ossA408-2 (dsDNA)
DNA 1: TAATAGGCGCCTAATA
DNA 2: TATTAGGCGCCTATTA
B15: ossA408-3 (dsDNA)
DNA 1: TTTTAGGCGCCTAATA
DNA 2: TATTAGGCGCCTAAAA
B16: OT408 For/Rev_12 (dsDNA)
DNA 1: GGCGCCTAATAAAAACCTCTGTATCCCTTG
DNA 2: CAAGGGATACAGAGGTTTTTATTAGGCGCC
B17: OT408 For/Rev_14 (dsDNA)
DNA 1: GTATCCCTTGAAATGTCTGGCTTCGCCAGA
DNA 2: TCTGGCGAAGCCAGACATTTCAAGGGATAC
B18: OTUNA.4 (dsDNA)
DNA 1: TTAATTTTTGTGACCCCCATAAGATAAATG
DNA 2: CATTTATCTTATGGGGGTCACAAAAATTAA
B19: OTUNa For/Rev_16 (dsDNA)
DNA 1: AGATTACCCATTATAAAATGGGTACATATT
DNA 2: AATATGTACCCATTTTATAATGGGTAATCT
B20: ossA408 C11G (dsDNA)
DNA 1: TTATAGGCGCGTAATA
DNA 2: TATTACGCGCCTATAA

Molecular target: T1, SmpO408
Test: SPR (ReDCaT); 300 mM NaCl; 10 mM HEPES, 3 mM EDTA, 0.05% Tween 20, NaCl 150 mM (SmpO49 screens), 300 mM (SmpO45, SmpO408, SmpOUNa screens) or 250 mM (Table S4); pH and temperature not stated; protein 1 uM; high values mean tight binding
Settings: protein: recombinant; tags: His6-TEV, cleaved; chain copies: 4
Outline: (§1)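 Protein with its tag removed was produced in E. coli BL21(DE3)pLysS and purified by nickel-affinity and then size-exclusion chromatography. On a Biacore T200 SA chip with reusable DNA capture, OriT oligonucleotides were captured at 1 μM on Fc2 and a linker alone on Fc1, and protein at 1 μM was injected at 30 μl/min with 60 s contact and 60 s dissociation in 10 mM HEPES, 300 mM NaCl, 3 mM EDTA, 0.05% Tween 20. DNA binding is given as %Rmax.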

Binder | binding signal [%Rmax]
B1 | 4.6
B2 | 49.8 ± 2.35
B3 | 4.19
B4 | 71.2
B5 | 63 ± 0.997
B6 | 69 ± 1.82
B7 | 7.42
B9 | 67.4 ± 2.06
B11 | 65.1 ± 0.98
B12 | 63.9 ± 1.66
B14 | 65.7 ± 2.04
B15 | 64.4 ± 1.7
B16 | 25.9
B17 | 8.57
B20 | 34.5 ± 1.85

Molecular target: T2, SmpOUNa
Test: as above
Settings: protein: recombinant; tags: His6-TEV, cleaved; chain copies: 4
Outline: as §1

Binder | binding signal [%Rmax]
B8 | 26.2 ± 1.85
B18 | 58.4 ± 1.36
B19 | 12.5 ± 0.926

Molecular target: T3, SmpOSep
Test: SPR (ReDCaT); 250 mM NaCl; 10 mM HEPES, 3 mM EDTA, 0.05% Tween 20, NaCl 150 mM (SmpO49 screens), 300 mM (SmpO45, SmpO408, SmpOUNa screens) or 250 mM (Table S4); pH and temperature not stated; protein 1 uM; high values mean tight binding
Settings: protein: recombinant; tags: His6-TEV, cleaved; chain copies: 4

Binder | binding signal [%Rmax]
B10 | 16.5
B13 | 18.8
